EWS-Fli inh = EWS/Fli transcriptional activity inhibition | A673 NR0B1-luciferase reporter, viability-normalised | inhibition, % at 12.6 µM | 350,000 tested, 0.67% active | AID 651661;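 active means mean inhibition of at least 50% after viability correction, with every replicate also passing that limit; inconclusive means mean reaches 50% but only one of two replicates passes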;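 further: firefly luciferase signal divided by Alamar Blue viability fluorescence both relative to DMSO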
Ecoli rRNA inh = selective bacterial rRNA inhibition in E. coli | E. coli WT GFP vs humanized-ribosome RFP mutants, fluorescence, 24 h; active compounds read low; DMSO median 0, no signal -100 | GFP signal change (wild-type ribosome), % (concentration not given with the values) | 350,000 tested, 1.6% active | AID 720706;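 active means significant combined selectivity score with lowered wild-type GFP, culture density cut under 30%, mutant RFP and density less affected; inactive means any of these conditions unmet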
LGR2 antag = inhibitors of bursicon-induced Drosophila LGR2 receptor cAMP signaling; 380,000 tested, 0.35% active; inhibition, % at 9.99 µM; AID 720647; HEK293 LGR2, CRE-luciferase, bursicon-stimulated, 4 h;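 active means drop in luminescence signal, shown as inhibition above about 50% in the replicate tests, limit read from the data, passing the limit was not always enough; inconclusive means probably only some replicates passing the limit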;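 further: agonist challenge used bursicon conditioned medium at about half maximal strength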
PGC1a acetyl inh = lowers PGC1a acetylation signal in U2OS cells | AlphaScreen anti-acetyl-lysine; with virally co-expressed GCN5 acetyltransferase | inhibition, % at 15.6 µM | 350,000 tested, 0.17% active | AID 651687;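 active means every replicate shows inhibition of at least 40%; inconclusive means mean inhibition at least 40% but some replicate below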;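 further: 0% = neutral control wells and 100% = positive control wells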
PAX8 reporter = lowers PAX8-driven luciferase in RMG-I cells. 360,000 tested, 1.2% active. inhibition, % at 12.6 µM. RMG-I TPO-luciferase reporter, SteadyGlo, 24 h;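 active means mean replicate inhibition at least 60% with every replicate also reaching 60%; inconclusive means only one of the two criteria is met; inactive means mean below 60% and not all replicates reaching 60%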;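 further: luciferase light reporting Pax8 driven TPO promoter activity; plate controls were median of neutral control wells for no effect and mitoxantrone controls for full effect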
SIRT5 inh = sirtuin-5 (human) deacylase inhibition. AID 652115. inhibition, % at 15 µM. 330,000 tested, 1.1% active. Purified SirT5, succinyl-peptide AMC, trypsin-coupled fluorescence; in the data active means inhibition above about 15%; inconclusive means no clear call, values can overlap the other calls
Target sequence (Q9NXA8 whole entry, looked up): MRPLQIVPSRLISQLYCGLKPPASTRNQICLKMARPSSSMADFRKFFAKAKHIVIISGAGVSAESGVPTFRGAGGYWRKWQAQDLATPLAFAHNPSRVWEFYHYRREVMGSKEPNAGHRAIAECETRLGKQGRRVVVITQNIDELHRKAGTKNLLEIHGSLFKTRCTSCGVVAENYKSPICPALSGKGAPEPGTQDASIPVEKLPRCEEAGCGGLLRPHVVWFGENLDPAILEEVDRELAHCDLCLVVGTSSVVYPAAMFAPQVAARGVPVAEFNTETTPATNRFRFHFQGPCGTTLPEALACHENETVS
An asterisk follows results filed as active; ? = inconclusive; . = no result shown; ! = not active in a repeat. Sampled rows, rich in hits. Any-hit rate of the full collection: about 3.4%.

SMILES	EWS-Fli inh	Ecoli rRNA inh	LGR2 antag	PGC1a acetyl inh	PAX8 reporter	SIRT5 inh
Cc1nc(S(=O)(=O)N[C@@H]2CCCN(Cc3cccc(OCCO)c3)C2)cn1C	0.2	.	.	-5.8	-7.7	.
CNC[C@H]1OCCCC[C@H](C)Oc2ccc(NS(=O)(=O)c3cn(C)cn3)cc2C(=O)N([C@@H](C)CO)C[C@H]1C	-10.3	5.1	14.3	11.1	-5.3	.
C[C@H]1CC=CC[C@@H](c2ccc3c(c2)OCO3)NC(=O)[C@H](Cc2ccccc2)N(C)C(=O)c2ccccc2O1 (mixture of isomers)	.	-0.6	.	.	.	.
CCCN1CCC(NC(=O)Nc2ccc([N+](=O)[O-])cc2)CC1	-2.2	1.6	27.3	-0.8	1.9	16.6*
C(=C\c1ccc(C2[C@@H]3CN(Cc4ccc5c(c4)OCO5)C[C@H]2N3)cc1)/c1ccccc1 (stereo not given in full)	-10.6	-56.5	-17.8	-9.5	81.0*!	.
Cc1ccc(S(=O)(=O)Nc2ccc3c(c2)CC(=O)N([C@H](C)CO)C[C@H](C)[C@H](CN(C)Cc2ccc(Oc4ccccc4)cc2)O3)cc1	-6.6	0.8	-9.8	0.5	-11.1	10.6
O=C(C[C@@H]1CC[C@@H]2[C@H](COC[C@@H](O)CN2C(=O)c2cnccn2)O1)NCc1ccc(F)cc1	7.5	0.9	-2.7	0.7	-1.3	3.3
C[C@@H]1CCCCO[C@@H](CN(C)S(=O)(=O)c2ccc(Cl)cc2)[C@H](C)CN([C@@H](C)CO)C(=O)c2cc(NC(=O)NC3CCCCC3)ccc2O1	0.0	-2.0	-5.7	5.3	12.1	6.9
Cc1ccc(CNC(=O)C2CCCN(c3nc4ccsc4c(=O)s3)C2)cc1 (stereo not given)	-3.3	7.2	-8.6	0.6	-4.2	18.1*
O=C(Nc1ccc(Cl)c(C(F)(F)F)c1)c1ccncc1	14.8	-7.1	-19.9	6.3	12.1	-3.3
Cc1ccc2nc(SCC(=O)c3cc(C)n(C)c3C)[nH]c2c1	.	.	11.6	9.9	.	.
c1ccc(-c2nnc(-c3ccccn3)nc2NC2CCCCC2)cc1	.	-56.0	11.2	2.7	68.7*	3.1
O=C(NC(=O)c1ccccc1)Nc1ccccn1	.	3.1	88.6*	.	85.0*	-4.4
CC(C)CC#Cc1ccc([C@H]2[C@@H](CO)N3CCCCN(C(=O)Nc4ccccc4)C[C@@H]23)cc1	-2.5	-1.6	9.6	6.6	-6.5	.
C=CC(=O)N1C/C(=C/c2ccc(Cl)cc2)C(=O)/C(=C\c2ccc(Cl)cc2)C1	77.3*	-15.0	104.1*	.	110.2*	-0.4
C[C@H](CO)N1C[C@H](C)[C@@H](CN(C)Cc2ccc(C(F)(F)F)cc2)Oc2ccc(N(C)C)cc2CC1=O	7.3	-4.5	0.0	-13.5	43.7	16.6*
O=C(NCC[C@H]1CC[C@@H](NS(=O)(=O)c2ccc(Cl)cc2)[C@H](CO)O1)Nc1ccc(F)cc1	-6.1	-4.4	7.2	.	4.4	-3.0
O=C(c1ccc(Cl)cc1)c1cc([N+](=O)[O-])ccc1N1CCOCC1	59.2*	-8.0	-18.5	.	43.1	2.1
C[C@@H]1CCCCO[C@H](CN(C)C(=O)Nc2cccc3ccccc23)[C@H](C)CN([C@@H](C)CO)C(=O)c2cc(NC(=O)Nc3cccc4ccccc34)ccc2O1	0.0	2.9	-15.9	-3.2	-0.5	1.9
C[C@H]1CN([C@@H](C)CO)C(=O)c2cc(C3=CCCCC3)cnc2O[C@H]1CN(C)Cc1ccccc1	-0.2	.	18.8	-0.4	.	-3.7
N#C[C@H]1[C@H](c2ccc(C#CC3CCCC3)cc2)[C@@H](CO)N1C(=O)Nc1ccc(F)cc1	11.1	-10.2	30.9	8.4	88.3*	1.2
CCOc1ccc(NC(=O)COc2ccc(C(=O)NCCc3ccccc3)cc2)cc1	-8.9	6.3	-0.5	.	72.7*	-3.1
Cc1cccc(-c2ccc([C@H]3[C@H](CO)N4C(=O)CN(C(=O)c5cnccn5)C[C@@H]34)cc2)c1	.	-2.7	.	.	.	.
C[C@@H]1CN([C@@H](C)CO)C(=O)c2cccc(NC(=O)Nc3ccccc3)c2O[C@@H]1CN(C)C(=O)Nc1ccc(C(F)(F)F)cc1	-6.9	-1.1	0.0	10.5	.	-0.6
COc1ccc(NC(=O)N(C)C[C@H]2OCCCC[C@H](C)Oc3ccc(NC(=O)NC4CCCCC4)cc3C(=O)N([C@@H](C)CO)C[C@H]2C)cc1	1.2	6.3	8.7	-16.9	-10.4	-0.3
SMILES	EWS-Fli inh	Ecoli rRNA inh	LGR2 antag	PGC1a acetyl inh	PAX8 reporter	SIRT5 inh
COc1ccc(S(=O)(=O)Nc2ccc3c(c2)C(=O)N([C@H](C)CO)C[C@@H](C)[C@H](CN(C)Cc2ccc(Cl)c(Cl)c2)OCCCC[C@H](C)O3)cc1	29.0	-2.0	23.4	30.8	68.2*	.
Cc1ccc(S(=O)(=O)N(C)C[C@@H]2Oc3ccc(NC(=O)C4CCCCC4)cc3CC(=O)N([C@@H](C)CO)C[C@@H]2C)cc1	-7.2	-0.5	2.7	4.5	.	3.2
Cc1cc(C)cc(NC(=S)N2CCN(c3ccccn3)CC2)c1	14.7	-21.9*	-3.2	-3.4	2.3	3.7
COc1ccc2c3c(n(C)c2c1)[C@H](CO)N(C(=O)C1CC1)CC31CCN(Cc2cccc(F)c2)CC1	18.4	-1.8	-5.1	3.8	70.2*	-0.1
COc1cccc(-c2ccc([C@H]3[C@H]4CN(C(=O)C5CCCCC5)CC(=O)N4[C@H]3CO)cc2)c1	-7.5	3.7	-11.3	-8.6	-8.1	-0.3
O=C(C[C@H]1CC[C@@H]2[C@H](COC[C@@H](O)CN2Cc2ccc(Cl)cc2)O1)NCCc1ccccc1	-4.2	-21.2*!	6.9	-13.0	21.3	0.7
O=C1NC[C@@H](CCCCN2C[C@H](Cc3ccc(O)cc3)N(CCC3CCCCC3)C(=O)C2=O)N(CCc2ccc(O)cc2)C1=O	1.9	-18.9	22.8	.	4.2	0.6
Cc1ccccc1-c1cnc2c(c1)C(=O)N([C@H](C)CO)C[C@@H](C)[C@H](CN(C)Cc1ccncc1)O2	-17.0	-4.4	6.6	-4.2	-12.5	4.6
C=CCN=C1NN=C(c2ccc3c(c2)OCCO3)CS1	58.1*	-8.9	?	.	-30.7	1.7
COc1ccc(-c2ccc3c(c2)[C@H]2[C@H](CCN2S(=O)(=O)c2ccc(OC)cc2)[C@@H](CO)N3)cc1	41.1	-3.6	-9.2	9.9	40.5	.
C[C@@H]1CN([C@@H](C)CO)S(=O)(=O)c2ccc(-c3cccc(F)c3)cc2O[C@H]1CN(C)S(=O)(=O)c1ccccc1	35.0	-4.9	0.4	-19.4	.	12.7
O=C(CN1C(=O)NC2(CCc3ccccc32)C1=O)Nc1cccc(Cl)c1 (stereo not given)	8.4	-30.4*	10.7	-2.4	8.6	.
C/C=C/c1ccc2c(c1)O[C@H](CN(C)C(=O)c1ccc3c(c1)OCO3)[C@H](C)CN([C@H](C)CO)S2(=O)=O	11.7	-5.0	-1.7	11.0	.	4.9
Cc1cc(C)cc(OCC(=O)Nc2ccc(N3CCCCC3)cc2)c1	-4.1	5.6	-2.2	1.5	-3.3	-5.1
